Source: PubChem BioAssay (EPA / NIEHS)
Inconclusive results are not listed. Where a structure was tested more than once in an assay, its records may differ in their call. Activity calls are given as the source filed them. The calls were made as follows, unless noted: active = hit-call score of the fitted dose curve at least 0.9, where 1 is the maximum; inconclusive = response in the unintended direction; inactive = score below 0.9.

How the values were obtained:
SERPINA7 (gene 6906) = experiment: CCTE_GLTED_hTBG: CCTE's human Thyroxine-binding Globulin (TBG) Inhibition Assay, Great Lakes Toxicology and Ecology Division (GLTED) Lab (AID 2284343);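 also: active chemicals lower fluorescence versus DMSO baseline by displacing probe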
Outline: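 Human TBG incubated 2 h with test chemical; displacement of ANSA probe read by fluorescence, 380 nm excitation/475 nm emission. Loss of signal relative to DMSO.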

[1] = IUF_NPC2-5_viability_120hr: Viability Assessment at 120 hours in the Leibniz Research Institute for Environmental Medicine (IUF) Neural Progenitor Cell Migration and Differentiation Assay (NPC2-5) (AID 2284312; active = hit-call score of the fitted dose curve at least 0.9, where 1 is the maximum; inactive = score below 0.9)
Outline: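 Human fetal (GW 16-19) neural progenitor spheres of 0.3 mm were plated on poly-D-lysine/laminin in N2 differentiation medium and exposed from day 0 for 120 h, with half-medium refresh at day 3. Viability was read as alamar blue resazurin-to-resorufin fluorescence against DMSO.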

[2] = IUF_NPC1_cytotoxicity_72hr: Cytotoxicity Assessment at 72 hours in the Leibniz Research Institute for Environmental Medicine (IUF) Neural Progenitor Cell Proliferation Assay (NPC1) (AID 2284332);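 also: rising LDH signal means more cytotoxicity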
Outline: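 Human fetal neural progenitor spheres (0.3 mm) in EGF/FGF proliferation medium, 37C, exposed 72 h without renewal. LDH release in supernatant read by resorufin fluorescence; gain of signal scored relative to dynamic range.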

[3] = CCTE_Mundy_HCI_iCellGluta_NOG_NeuronCount: CCTE's Neurite Outgrowth Assay in iCellGluta cells for Neuron Count, Mundy Lab (AID 2284340);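 also: cells fixed about 48 h after compound addition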
Outline: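 Neuron count read by automated high-content imaging of Hoechst 33342 and betaIII-tubulin/Alexa Fluor-488 labelling in human iPSC glutamatergic neurons. Activity fitted relative to DMSO.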

[4] = CCTE_Mundy_HCI_iCellGluta_NOG_NeuriteCount: CCTE's Neurite Outgrowth Assay in iCellGluta cells for Neurite Count, Mundy Lab (AID 2284342);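 also: chemical exposure about 48 hours starting 2 hours after plating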
IYD (gene 389434) = experiment: CCTE_GLTED_hIYD: CCTE's human Iodotyrosine Deiodinase (xIYD) Inhibition Assay, Great Lakes Toxicology and Ecology Division (GLTED) Lab (AID 2284317);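 also: cell-free human IYD enzyme made in baculovirus insect cells; iodide freed from monoiodotyrosine measured by cerium arsenite color change at 420 nm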
Outline: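 hIYD: baculovirus-expressed human IYD deiodinated monoiodotyrosine for 3 h with test chemical; free iodide was measured by Sandell-Kolthoff absorbance at 420 nm and normalized to MNT and DMSO/NaOH controls.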

[5] = TAMU_PeakParms_SingleDonor1434_Asystole: Texas A&M University (TAMU) 1.5-hr Human Induced Pluripotent Stem Cell (iPSC)-derived Cardiomyocytes Calcium (Ca+2) Flux Assay for Cardiotoxicity: Asystole (quiescence of beating) (AID 2284328)
Outline: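 Human iPSC-derived cardiomyocytes (donor 1434) were exposed to 0.2, 1, 10 and 100 uM compound in 0.5% DMSO for 90 min at 37C. Ca2+-dye fluorescence gave average peak frequency; POD is EC95, a 95% beat-rate drop versus DMSO.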

[6] = CCTE_Deisenroth_5AR_NBTE_donor: CCTE's 5alpha-reductase NanoBRET Target Engagement Assay […], Deisenroth Lab (AID 2284319; active = hit-call score of the fitted dose curve at least 0.9, where 1 is the maximum; inactive = score below 0.9); details: actives raise or lower the signal
Outline: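 SRD5A2-NanoLuc, HEK293T, 20 h expression. Chemical 10 nM - 29.9 uM, 8 conc, duplicate; 3 h preincubation + 2 h testosterone tracer. Nano-Glo substrate plus extracellular NanoLuc inhibitor; donor lum 460 nm. DMSO baseline, bidirectional fit.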

[7] = CCTE_Deisenroth_5AR_NBTE_acceptor: CCTE's 5alpha-reductase NanoBRET Target Engagement Assay - Autofluorescence Screen, Deisenroth Lab (AID 2284321; active = hit-call score of the fitted dose curve at least 0.9, where 1 is the maximum; inactive = score below 0.9;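 also: compound fluorescence in the acceptor channel under 460 nm excitation flags autofluorescence artifacts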); details: actives raise or lower the signal
Outline: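 Using three independent plate-reader runs, nominal 100 uM chemicals were checked for intrinsic fluorescence (ex 460 nm). DMSO defined the baseline for bidirectional fitting.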

SRD5A2 (gene 6716) = experiment: CCTE_Deisenroth_5AR_NBTE_ratio: CCTE's 5alpha-reductase NanoBRET Target Engagement Assay - Ratio, Deisenroth Lab (AID 2284322; active = hit-call score of the fitted dose curve at least 0.9, where 1 is the maximum; inactive = score below 0.9); details: actives raise or lower the signal
Outline: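 HEK293T transiently expressing SRD5A2-NanoLuc; cells exposed to chemical (8-point, 10 nM - 29.9 uM) for 5 h total, testosterone tracer added for final 2 h. NanoBRET acceptor/donor ratio (650/460 nm), bidirectional fit vs DMSO.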

TTR (gene 7276) = experiment: CCTE_GLTED_hTTR_0.5uM: CCTE's human Transthyretin (hTTR) Inhibition Assay, with 0.5uM TTR, Great Lakes Toxicology and Ecology Division (GLTED) Lab (AID 2284320; active = hit-call score of the fitted dose curve at least 0.9, where 1 is the maximum; inactive = score below 0.9)
Outline: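 Cell-free displacement assay in which human TTR at 0.5 uM was incubated with test chemical for 2 h. Displacement of the ANSA probe was read by fluorescence at 380 nm excitation/475 nm emission. Loss of signal was fitted in the positive direction versus DMSO.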

With `C#CCN1C(=O)COc2cc(F)c(N3C(=O)C4=C(CCCC4)C3=O)cc21` the AC50 (SERPINA7 (gene 6906)) was 8.38 µM (active).

For `CNC(=O)CSP(=S)(OC)OC`, the outcome [1] was “inactive”, the outcome [2] was “inactive” and the outcome [3] was “inactive”. For the same compound, the outcome [4] was “inactive”.

With `CC[C@H](C)[C@H]1O[C@]2(C=C[C@@H]1C)C[C@@H]1C[C@@H](C/C=C(\C)[C@@H](O[C@H]3C[C@H](OC)[C@@H](O[C@H]4C[C@H](OC)[C@@H](O)[C@H](C)O4)[C@H](C)O3)[C@@H](C)/C=C/C=C3\CO[C@@H]4[C@H](O)C(C)=C[C@@H](C(=O)O1)[C@]34O)O2` (tested in a mixture with another compound) the AC50 [1] was 8.02 µM (active), the outcome [2] was “inactive” and the AC50 [3] was 3.77 µM (active). For the same compound, the AC50 [4] was 3.36 µM (active).

With `COP(=S)(OC)Oc1ccc([N+](=O)[O-])cc1` the outcome [1] was “inactive”, the outcome [2] was “inactive” and the outcome [3] was “inactive”. The AC50 [4] was 23.4 µM (active).

In the case of `CC(C)(C)C(O)/C(=C\c1ccc(Cl)cc1Cl)n1cncn1` (configuration not stated), the AC50 (SERPINA7 (gene 6906)) is reported as 30.8 µM (active).

With `CCOCN(C(=O)CCl)c1c(C)cccc1CC` the outcome (IYD (gene 389434)) was “inactive” and the outcome [5] was “inactive”.

In the case of `COP(=S)(OC)Oc1ccc(SC)c(C)c1`, the AC50 (SERPINA7 (gene 6906)) is reported as 12 µM (active).

In the case of `O=[N+]([O-])/N=C1\NCCN1Cc1ccc(Cl)nc1`, the outcome [1] is reported as “inactive”, the outcome [6] is reported as “inactive” and the outcome [7] is reported as “inactive”. The outcome (SRD5A2 (gene 6716)) was “inactive”, the outcome [2] was “inactive” and the outcome [3] was “inactive”. For the same compound, the outcome [4] was “inactive”.

In the case of `O=C(O)C(F)(F)C(F)(F)C(F)(F)C(F)(F)C(F)(F)C(F)(F)C(F)(F)F`, the outcome [1] is reported as “inactive”, the AC50 (TTR (gene 7276)) is reported as 450 nM (active) [middle of 4 runs] and the outcome [2] is reported as “inactive”. For the same compound, the outcome [3] was “inactive” and the outcome [4] was “inactive”.

In the case of `COP(=O)(OC)OC=C(Cl)Cl`, the AC50 [1] is reported as 29.7 µM (active), the outcome [2] is reported as “inactive” and the outcome [3] is reported as “inactive”. The AC50 [4] was 49 µM (active).

In the case of `CC1(C)C(C=C(Cl)Cl)C1C(=O)OC(C#N)c1ccc(F)c(Oc2ccccc2)c1` (configuration not stated), the outcome [1] is reported as “inactive”, the outcome [2] is reported as “inactive” and the AC50 [3] is reported as 49.9 µM (active). The outcome [3] was “inactive”, the AC50 [4] was 22.3 µM (active) and the outcome [4] was “inactive”.

With `O=C(O)CCCOc1ccc(Cl)cc1Cl` the AC50 (SERPINA7 (gene 6906)) was 20.7 µM (active).

In the case of `CCCN(CCOc1c(Cl)cc(Cl)cc1Cl)C(=O)n1ccnc1`, the outcome (IYD (gene 389434)) is reported as “inactive”, the outcome [6] is reported as “inactive” and the outcome [7] is reported as “inactive”. For the same compound, the outcome (SRD5A2 (gene 6716)) was “inactive”.

In the case of `CC(C)OC(=O)Nc1cccc(Cl)c1`, the AC50 (SERPINA7 (gene 6906)) is reported as 34.7 µM (active).

In the case of `CCC(C)Nc1c([N+](=O)[O-])cc(C(C)(C)C)cc1[N+](=O)[O-]` (configuration not stated), the outcome [6] is reported as “inactive”, the outcome [7] is reported as “inactive” and the outcome (SRD5A2 (gene 6716)) is reported as “inactive”. For the same compound, the AC50 (SERPINA7 (gene 6906)) was 22.3 µM (active).

In the case of `CCN(CC)C(=O)SCc1ccc(Cl)cc1`, the AC50 (SERPINA7 (gene 6906)) is reported as 22.4 µM (active).

For `Clc1ccccc1-c1nnc(-c2ccccc2Cl)nn1`, the AC50 (SERPINA7 (gene 6906)) was 0.23 µM (active).

For `CCC(C)(NC(=O)c1cc(Cl)c(C)c(Cl)c1)C(=O)CCl` (configuration not stated), the outcome [6] was “inactive”, the outcome [7] was “inactive” and the outcome (SRD5A2 (gene 6716)) was “inactive”.

For `O=C1c2ccccc2C(=O)N1SC(Cl)(Cl)Cl`, the outcome [6] was “inactive”, the outcome [7] was “inactive” and the outcome (SRD5A2 (gene 6716)) was “inactive”.
